Results filed as inconclusive are left out. Calls of active or inactive are those of the source. Rule for the calls, unless noted: active = hit-call score of the fitted dose curve at least 0.9, where 1 is the maximum; inconclusive = response in the unintended direction; inactive = score below 0.9.
Experiments:
[1] = ATG_M_19_TRANS: Attagene TRANS-FACTORIAL HepG2 Assay for M19 Transcription Factor (Internal Marker) (AID 2282974); conditions: HepG2 Attagene TRANS-FACTORIAL M19 internal marker reporter
Outline: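 Fluorescence of 6-FAM-labelled reporter cDNA fragments, separated by capillary electrophoresis, served as the readout. These derived from HepG2 cells carrying transfected GAL4-UAS reporter units after 24 h dosing, with DMSO as negative control.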

[2] = ATG_GAL4_TRANS: Attagene TRANS-FACTORIAL HepG2 Assay for GAL4 (Internal Marker) (AID 2282976); conditions: HepG2 Attagene TRANS GAL4 internal marker reporter
Outline: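 Background-control readout: GAL4-UAS reporter transcript in transiently transfected HepG2 cells after 24 h compound exposure. Measured by RT-PCR, 6-FAM primer extension, HpaI digest and capillary electrophoresis; gain-of-signal fit versus DMSO.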

[3] = target: Oxysterols receptor LXR-beta (Homo sapiens) (UniProt P55055); assay: ATG_LXRb_TRANS: Attagene TRANS-FACTORIAL HepG2 Assay for human Liver X Receptor beta (LXRb) (AID 2282981); conditions: HepG2 Attagene TRANS GAL4-LXRb reporter, mRNA
Outline: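 Readout: fluorescent reporter mRNA fragments resolved by capillary electrophoresis after RT-PCR. System: transiently transfected human HepG2, exogenous LXRb-Gal4 chimera driving GAL4-UAS reporter, 24 h dosing. Activity fitted upward against DMSO baseline.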

[4] = ATG_XTT_Cytotoxicity: Cytotoxicity Assessment in the Attagene TRANS-FACTORIAL HepG2 Assay (AID 2283584)
Outline: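 HepG2 cells transiently transfected with GAL4-UAS multiple reporter units, dosed 24 h; cytotoxicity read by XTT as loss of signal versus DMSO baseline.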

[5] = TOX21_p53_BLA_p3_viability: Viability Assessment in the Tox21 HCT-116 p53 Agonism Beta-lactamase Assay, Phase 3 (AID 2283593);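 note: cells exposed to compound for 16 h before reading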
Outline: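 HCT116 cells, 4000/well, dosed 5 h after plating by pin transfer (217-fold dilution from DMSO stock) and incubated 16 h at 37C, 5% CO2. Viability read as ATP luminescence with CellTiter-Glo after 30 min at room temperature.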

[6] = TOX21_p53_BLA_p4_viability: Viability Assessment in the Tox21 HCT-116 p53 Agonism Beta-lactamase Assay, Phase 4 (AID 2283597);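 note: hits lower the luminescence signal meaning cytotoxicity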
Outline: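 4000 HCT116 cells per well; 5 h attachment; compounds from DMSO, 217-fold dilution; 16 h at 37C. Then CCF4-AM, 2 h RT, followed by CellTiter-Glo, 30 min RT, luminescence. Decrease = cytotoxicity.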

[7] = ACEA_ER_AUC_viability: ACEA Biosciences xCELLigence Real-Time Cell Analysis on Estrogen Receptor Agonism for Viability (AID 2283782);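 note: hit means loss of impedance signal meaning reduced cell growth or viability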
Outline: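 Read-out: real-time electrical impedance (RT-CES) area under curve, loss of signal taken as reduced viability, normalized to DMSO baseline. T-47D cells, charcoal-stripped serum medium, compounds up to 100 uM final, continuous exposure, 80 h.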

[8] = CCTE_Harrill_HTTr_Viability_MCF7: CCTE's 6-hour Cell Viability Assessment for the High-Throughput Transcriptomics (HTTr) Platform, in MCF-7 cells cultured in DMEM + 10% fetal bovine serum, Harrill Lab (AID 2284010; active = hit-call score of the fitted dose curve at least 0.9, where 1 is the maximum; inactive = score below 0.9)
Outline: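 Eight-point concentration series, six-hour exposure. Propidium iodide exclusion imaged to assess membrane integrity as a cytotoxicity readout; bidirectional fitting was done with DMSO as negative control and activity baseline.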

[9] = CCTE_Harrill_HTTr_Apoptosis_MCF7: CCTE's 6-hour Apoptosis Assessment for the High-Throughput Transcriptomics (HTTr) Platform, in MCF-7 cells cultured in DMEM + 10% fetal bovine serum, Harrill Lab (AID 2284011; active = hit-call score of the fitted dose curve at least 0.9, where 1 is the maximum; inactive = score below 0.9)
Outline: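 MCF-7 cells in DMEM + 10% FBS exposed 6 h to chemicals over an eight-point dilution series. Caspase-3/7 activation imaged by high-content CellEvent Green staining; fitted bidirectionally versus DMSO.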

[10] = target: Bile acid receptor (Homo sapiens) (UniProt Q96RI1); assay: ATG_IR1_CIS: Attagene CIS-FACTORIAL HepG2 Assay for human Nuclear Receptor Subfamily 1 Group H Member 4 (NR1H4), IR1 submotif (AID 2282946; active = hit-call score of the fitted dose curve at least 0.9, where 1 is the maximum; inactive = score below 0.9); conditions: IR1 reporter transcription, actives raise or lower the signal
Outline: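 Fluorescence of capillary-separated, HpaI-digested RT-PCR reporter products gave IR1-element mRNA induction in HepG2 cells 24 h after dosing. Endogenous transcription factors drove the cis-regulated reporters; activity was fitted bidirectionally against DMSO.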

[11] = target: Glucocorticoid receptor (Homo sapiens) (UniProt P04150); assay: ATG_GR_TRANS: Attagene TRANS-FACTORIAL HepG2 Assay for human Glucocorticoid Receptor (GR) (AID 2282978); conditions: HepG2 Attagene TRANS GR reporter, mRNA transcription;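 note: activators score as hits since higher reporter transcript over DMSO is fitted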
Outline: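 Fluorescent capillary-electrophoresis quantitation of reporter mRNA is the readout, taken 24 h after dosing human HepG2 cells carrying transiently transfected GAL4-UAS reporter units activated by chimeric NR-GAL4 fusions; activity scored as induction over DMSO.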

[12] = target: Nuclear receptor subfamily 1 group I member 2 (Homo sapiens) (UniProt O75469); assay: ATG_PXR_TRANS: Attagene TRANS-FACTORIAL HepG2 Assay for human Pregnane X Receptor (PXR) (AID 2283008)
Outline: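 HepG2 transfected (FuGene 6) with GAL4-UAS reporter units + PXR-Gal4 chimera; dosed 24 h. Total RNA → oligo(dT) RT → PCR → 6-FAM primer extension → HpaI cut → CE. Gain-of-signal vs DMSO.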

[13] = target: human Thyroid Receptor alpha (THRa1), THRA (gene 7067) (UniProt P10827); assay: ATG_THRa1_TRANS: Attagene TRANS-FACTORIAL HepG2 Assay for human Thyroid Receptor alpha (THRa1) (AID 2283014)
Outline: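 HepG2 cells transiently transfected with chimeric NR-Gal4 and GAL4-UAS reporter units, dosed 24 h. Reporter mRNA quantified by RT-PCR, fluorescent labeling, HpaI digestion and capillary electrophoresis; gain-of-signal fit versus DMSO.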

[14] = target: human Vitamin D Receptor (VDR), VDR (gene 7421) (UniProt P11473); assay: ATG_VDR_TRANS: Attagene TRANS-FACTORIAL HepG2 Assay for human Vitamin D Receptor (VDR) (AID 2283022)
Outline: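 HepG2 cells were transiently transfected with GAL4-UAS reporter units and a chimeric VDR-Gal4 construct, then dosed for 24 hours. Reporter mRNA was quantified by RT-PCR, fluorescent labeling, HpaI digestion and capillary electrophoresis; gain of signal analysed vs DMSO.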

[15] = target: Bile acid receptor (Homo sapiens) (UniProt Q96RI1); assay: ATG_FXR_TRANS: Attagene TRANS-FACTORIAL HepG2 Assay for Farnesoid X Receptor (FXR) (AID 2282979); conditions: HepG2 Attagene TRANS FXR-GAL4 reporter transcription;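 note: hits raise reporter mRNA above DMSO so AC50 marks FXR activation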
Outline: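 HepG2 cells were transiently transfected with GAL4-UAS reporters driven by chimeric NR-Gal4 proteins and dosed for 24 h. Reporter mRNA was quantified by RT-PCR, fluorescent labelling, HpaI digestion and capillary electrophoresis, with gain of signal scored versus DMSO.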

[16] = target: human Peroxisome Proliferator-activated Receptor delta (PPARd), PPARD (gene 5467) (UniProt Q03181); assay: ATG_PPARd_TRANS: Attagene TRANS-FACTORIAL HepG2 Assay for human Peroxisome Proliferator-activated Receptor delta (PPARd) (AID 2283002)
Outline: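 Fluorescence from capillary electrophoresis of labelled RT-PCR reporter fragments gives the signal; DMSO sets baseline. Cells: HepG2 transiently carrying GAL4-UAS reporter units plus chimeric nuclear receptor-Gal4 proteins, exposed to chemicals for 24 h.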

[17] = target: human RAR-related Orphan Receptor beta (RORb), RORB (gene 6096) (UniProt Q92753); assay: ATG_RORb_TRANS: Attagene TRANS-FACTORIAL HepG2 Assay for human RAR-related Orphan Receptor beta (RORb) (AID 2283010)
Outline: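 Multiplexed transcription-factor reporter assay: HepG2 cells transiently carrying NR-Gal4/GAL4-UAS constructs, 24 h treatment, mRNA quantified by RT-PCR plus capillary electrophoresis fluorescence; activity scored as induction over DMSO.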

[18] = target: Oxysterols receptor LXR-alpha (Homo sapiens) (UniProt Q13133); assay: ATG_LXRa_TRANS: Attagene TRANS-FACTORIAL HepG2 Assay for human Liver X Receptor alpha (LXRa) (AID 2282980); conditions: HepG2 Attagene TRANS reporter, LXRa transactivation
Outline: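 HepG2 cells transiently transfected with GAL4-UAS reporter units for chimeric NR-Gal4 proteins, exposed to chemicals for 24 h. Reporter mRNA quantified by RT-PCR and capillary electrophoresis; gain of signal fitted relative to DMSO.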

[19] = target: Peroxisome proliferator-activated receptor gamma (Homo sapiens) (UniProt P37231); assay: ATG_PPARg_TRANS: Attagene TRANS-FACTORIAL HepG2 Assay for human Peroxisome Proliferator-activated Receptor-gamma (PPARg) (AID 2283007)
Outline: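 Transient transfection of HepG2 with GAL4-UAS-driven reporter units; chemical dosing 24 h; total RNA → oligo(dT) RT → PCR with reporter primers → 6-FAM primer extension → HpaI digest 2 h 37 C → capillary electrophoresis. Positive direction vs DMSO.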

[20] = target: human RAR-related Orphan Receptor gamma (RORg), RORC (gene 6097) (UniProt P51449); assay: ATG_RORg_TRANS: Attagene TRANS-FACTORIAL HepG2 Assay for human RAR-related Orphan Receptor gamma (RORg) (AID 2283011)
Outline: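 HepG2 cells transiently transfected with GAL4-UAS reporter units and chimeric RORg-Gal4 construct; after 24 h chemical exposure, reporter mRNA measured by RT-PCR with fluorescent capillary electrophoresis, gain of signal fitted against DMSO.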

Measured: AC50

human Vitamin D Receptor (VDR), VDR (gene 7421), sequence (P11473 whole entry, looked up, the tested form may be a part): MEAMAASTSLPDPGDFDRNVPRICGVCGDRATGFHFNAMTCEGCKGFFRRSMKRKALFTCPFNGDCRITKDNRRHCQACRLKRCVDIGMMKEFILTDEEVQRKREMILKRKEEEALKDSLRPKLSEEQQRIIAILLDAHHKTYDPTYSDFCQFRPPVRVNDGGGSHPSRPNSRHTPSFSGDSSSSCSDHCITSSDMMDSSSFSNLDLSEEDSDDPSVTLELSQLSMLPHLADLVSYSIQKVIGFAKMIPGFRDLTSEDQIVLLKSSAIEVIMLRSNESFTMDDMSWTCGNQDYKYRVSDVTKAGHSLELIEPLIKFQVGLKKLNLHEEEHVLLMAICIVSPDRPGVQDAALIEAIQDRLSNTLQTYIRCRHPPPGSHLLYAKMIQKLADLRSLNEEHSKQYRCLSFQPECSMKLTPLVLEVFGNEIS
human Peroxisome Proliferator-activated Receptor delta (PPARd), PPARD (gene 5467), sequence (Q03181 whole entry, looked up, the tested form may be a part): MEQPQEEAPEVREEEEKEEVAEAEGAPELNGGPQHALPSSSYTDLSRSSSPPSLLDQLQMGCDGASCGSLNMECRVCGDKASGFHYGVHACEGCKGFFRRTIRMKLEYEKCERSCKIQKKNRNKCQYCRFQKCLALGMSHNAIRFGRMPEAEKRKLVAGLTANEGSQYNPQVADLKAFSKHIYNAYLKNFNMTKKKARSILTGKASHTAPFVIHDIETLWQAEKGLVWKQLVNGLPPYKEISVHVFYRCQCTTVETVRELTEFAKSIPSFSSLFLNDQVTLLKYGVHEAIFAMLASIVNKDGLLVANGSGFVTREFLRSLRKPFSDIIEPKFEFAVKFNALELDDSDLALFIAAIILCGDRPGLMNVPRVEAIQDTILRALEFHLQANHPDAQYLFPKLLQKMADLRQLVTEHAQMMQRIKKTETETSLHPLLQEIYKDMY
Glucocorticoid receptor (Homo sapiens), sequence (P04150 whole entry, looked up, the tested form may be a part): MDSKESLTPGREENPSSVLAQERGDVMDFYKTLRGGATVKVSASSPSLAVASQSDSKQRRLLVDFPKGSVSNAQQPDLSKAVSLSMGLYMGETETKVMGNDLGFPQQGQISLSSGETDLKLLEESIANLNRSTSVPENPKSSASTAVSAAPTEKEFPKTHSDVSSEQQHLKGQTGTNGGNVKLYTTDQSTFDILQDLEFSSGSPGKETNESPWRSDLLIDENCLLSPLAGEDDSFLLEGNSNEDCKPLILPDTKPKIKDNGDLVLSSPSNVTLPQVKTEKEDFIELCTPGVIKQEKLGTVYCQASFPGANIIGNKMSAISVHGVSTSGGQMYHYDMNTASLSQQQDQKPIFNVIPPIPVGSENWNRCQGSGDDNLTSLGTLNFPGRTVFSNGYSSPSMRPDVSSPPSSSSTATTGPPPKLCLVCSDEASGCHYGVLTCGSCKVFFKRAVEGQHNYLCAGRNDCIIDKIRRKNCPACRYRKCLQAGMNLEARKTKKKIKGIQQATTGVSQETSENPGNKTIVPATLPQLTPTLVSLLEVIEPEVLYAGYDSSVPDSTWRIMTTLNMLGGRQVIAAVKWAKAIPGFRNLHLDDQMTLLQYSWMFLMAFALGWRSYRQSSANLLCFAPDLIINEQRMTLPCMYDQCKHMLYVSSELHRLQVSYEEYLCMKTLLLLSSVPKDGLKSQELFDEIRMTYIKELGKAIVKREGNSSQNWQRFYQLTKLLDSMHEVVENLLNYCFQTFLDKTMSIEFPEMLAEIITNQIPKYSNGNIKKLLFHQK
human RAR-related Orphan Receptor beta (RORb), RORB (gene 6096), sequence (Q92753 whole entry, looked up, the tested form may be a part): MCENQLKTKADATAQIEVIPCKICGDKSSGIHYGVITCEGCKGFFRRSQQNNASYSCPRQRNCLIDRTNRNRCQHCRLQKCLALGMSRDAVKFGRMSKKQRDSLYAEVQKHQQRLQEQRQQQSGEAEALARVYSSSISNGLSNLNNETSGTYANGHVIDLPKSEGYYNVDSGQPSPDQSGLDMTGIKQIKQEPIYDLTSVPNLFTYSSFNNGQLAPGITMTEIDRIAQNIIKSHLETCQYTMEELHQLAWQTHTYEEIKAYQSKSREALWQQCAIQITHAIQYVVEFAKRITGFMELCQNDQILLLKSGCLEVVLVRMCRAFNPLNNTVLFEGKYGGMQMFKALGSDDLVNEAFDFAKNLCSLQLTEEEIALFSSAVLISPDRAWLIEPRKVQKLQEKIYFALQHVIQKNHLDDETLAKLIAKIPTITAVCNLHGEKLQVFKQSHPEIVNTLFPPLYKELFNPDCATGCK
Oxysterols receptor LXR-alpha (Homo sapiens), sequence (Q13133 whole entry, looked up, the tested form may be a part): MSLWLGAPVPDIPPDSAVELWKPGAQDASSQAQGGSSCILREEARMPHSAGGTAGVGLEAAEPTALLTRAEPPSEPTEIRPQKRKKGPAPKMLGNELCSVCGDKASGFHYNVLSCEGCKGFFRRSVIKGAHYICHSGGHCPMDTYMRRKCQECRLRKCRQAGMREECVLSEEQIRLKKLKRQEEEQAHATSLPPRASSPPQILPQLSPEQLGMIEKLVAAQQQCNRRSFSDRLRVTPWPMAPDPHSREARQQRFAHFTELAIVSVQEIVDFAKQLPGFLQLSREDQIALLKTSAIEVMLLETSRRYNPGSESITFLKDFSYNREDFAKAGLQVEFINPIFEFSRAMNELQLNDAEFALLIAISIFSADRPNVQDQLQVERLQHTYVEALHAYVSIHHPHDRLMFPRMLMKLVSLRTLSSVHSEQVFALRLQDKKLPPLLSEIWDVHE
Oxysterols receptor LXR-beta (Homo sapiens), sequence (P55055 whole entry, looked up, the tested form may be a part): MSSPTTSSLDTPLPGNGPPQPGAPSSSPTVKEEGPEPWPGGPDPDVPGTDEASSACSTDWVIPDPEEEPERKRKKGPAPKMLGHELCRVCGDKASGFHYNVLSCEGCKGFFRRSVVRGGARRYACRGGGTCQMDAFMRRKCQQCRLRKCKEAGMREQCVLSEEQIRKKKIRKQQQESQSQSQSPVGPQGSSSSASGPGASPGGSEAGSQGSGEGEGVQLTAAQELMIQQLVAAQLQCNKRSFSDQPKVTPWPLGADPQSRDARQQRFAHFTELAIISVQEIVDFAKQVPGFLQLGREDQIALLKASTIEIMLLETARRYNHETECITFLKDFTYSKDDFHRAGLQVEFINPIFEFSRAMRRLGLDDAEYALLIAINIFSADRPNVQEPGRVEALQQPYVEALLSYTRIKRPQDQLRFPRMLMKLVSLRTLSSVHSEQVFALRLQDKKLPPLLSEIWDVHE
human RAR-related Orphan Receptor gamma (RORg), RORC (gene 6097), sequence (P51449 whole entry, looked up, the tested form may be a part): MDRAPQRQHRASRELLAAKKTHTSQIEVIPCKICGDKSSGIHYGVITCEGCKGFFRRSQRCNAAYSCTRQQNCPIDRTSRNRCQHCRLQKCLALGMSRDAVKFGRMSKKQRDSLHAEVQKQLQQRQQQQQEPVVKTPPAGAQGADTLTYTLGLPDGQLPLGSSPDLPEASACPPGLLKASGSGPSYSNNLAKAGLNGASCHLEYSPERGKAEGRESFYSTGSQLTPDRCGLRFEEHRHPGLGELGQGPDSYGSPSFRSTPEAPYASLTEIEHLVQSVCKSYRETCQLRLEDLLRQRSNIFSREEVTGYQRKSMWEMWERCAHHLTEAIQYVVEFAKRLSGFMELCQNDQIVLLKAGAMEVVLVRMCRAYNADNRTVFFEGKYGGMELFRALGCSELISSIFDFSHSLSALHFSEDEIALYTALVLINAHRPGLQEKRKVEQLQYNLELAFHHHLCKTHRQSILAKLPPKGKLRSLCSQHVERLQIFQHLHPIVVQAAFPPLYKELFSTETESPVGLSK
human Thyroid Receptor alpha (THRa1), THRA (gene 7067), sequence (P10827 whole entry, looked up, the tested form may be a part): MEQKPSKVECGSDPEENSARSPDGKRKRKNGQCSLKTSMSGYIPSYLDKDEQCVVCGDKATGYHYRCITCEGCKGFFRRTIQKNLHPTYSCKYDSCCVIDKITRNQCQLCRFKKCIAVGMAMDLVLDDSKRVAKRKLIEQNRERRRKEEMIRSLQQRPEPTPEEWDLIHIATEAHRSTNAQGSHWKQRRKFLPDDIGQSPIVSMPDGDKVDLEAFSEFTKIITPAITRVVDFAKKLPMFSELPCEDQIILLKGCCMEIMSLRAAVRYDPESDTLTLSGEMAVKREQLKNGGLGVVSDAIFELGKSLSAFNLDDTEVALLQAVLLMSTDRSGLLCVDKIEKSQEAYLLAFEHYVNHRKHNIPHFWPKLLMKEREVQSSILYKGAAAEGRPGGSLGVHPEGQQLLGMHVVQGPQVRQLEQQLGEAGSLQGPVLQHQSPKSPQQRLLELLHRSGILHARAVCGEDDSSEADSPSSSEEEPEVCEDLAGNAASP
Bile acid receptor (Homo sapiens), sequence (Q96RI1 whole entry, looked up, the tested form may be a part): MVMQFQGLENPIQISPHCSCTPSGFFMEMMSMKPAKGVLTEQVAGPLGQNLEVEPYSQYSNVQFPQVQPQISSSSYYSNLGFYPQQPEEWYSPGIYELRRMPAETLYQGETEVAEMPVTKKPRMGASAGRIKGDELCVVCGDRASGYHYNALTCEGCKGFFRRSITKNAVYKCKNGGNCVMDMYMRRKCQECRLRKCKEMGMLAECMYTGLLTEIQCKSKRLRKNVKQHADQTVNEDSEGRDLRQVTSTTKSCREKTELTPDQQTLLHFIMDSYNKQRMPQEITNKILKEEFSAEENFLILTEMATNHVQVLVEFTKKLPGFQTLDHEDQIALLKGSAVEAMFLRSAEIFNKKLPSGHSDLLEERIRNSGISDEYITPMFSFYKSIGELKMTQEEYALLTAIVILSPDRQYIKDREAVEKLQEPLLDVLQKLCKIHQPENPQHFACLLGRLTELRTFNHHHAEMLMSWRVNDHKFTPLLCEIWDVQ
Nuclear receptor subfamily 1 group I member 2 (Homo sapiens), sequence (O75469 whole entry, looked up, the tested form may be a part): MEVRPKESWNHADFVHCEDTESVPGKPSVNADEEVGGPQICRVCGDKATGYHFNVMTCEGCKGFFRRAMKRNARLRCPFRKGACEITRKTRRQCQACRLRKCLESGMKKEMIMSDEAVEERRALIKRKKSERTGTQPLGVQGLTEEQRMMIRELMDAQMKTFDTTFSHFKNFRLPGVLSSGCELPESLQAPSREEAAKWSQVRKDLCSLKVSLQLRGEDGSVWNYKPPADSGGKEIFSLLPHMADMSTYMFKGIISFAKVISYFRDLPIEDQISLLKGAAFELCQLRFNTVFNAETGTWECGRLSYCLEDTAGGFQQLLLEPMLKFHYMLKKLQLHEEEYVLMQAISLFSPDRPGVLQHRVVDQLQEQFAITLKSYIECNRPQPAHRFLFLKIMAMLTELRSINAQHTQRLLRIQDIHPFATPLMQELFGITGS

CN(C)CCC(c1ccc(Cl)cc1)c1ccccn1 (stereo not drawn)
inactive: [1] | [2] | [3] | [4] | [5] | [6] | [7] | [8] | [9]

CCO[Si](OCC)(OCC)c1ccccc1
inactive: [10] | [1] | [11] | [12] | [13] | [14] | [5] | [7]

COc1c2occc2cc2ccc(=O)oc12
inactive: [15] | [16] | [17] | [13] | [4] | [5] | [6] | [7] | [8] | [9]

O=C(O)c1nc(Cl)c(Cl)c(Cl)c1Cl
inactive: [2] | [11] | [18] | [3] | [16] | [12] | [13] | [14]

Cc1cc(C)c(S(=O)(=O)O)cc1N=Nc1cc(S(=O)(=O)O)c2ccccc2c1O
inactive: [18] | [3] | [19] | [12] | [20] | [13] | [14] | [4] | [5] | [7]

CCCCCCCCCC/C=C/C1CC(=O)OC1=O (stereo not drawn)
inactive: [10] | [1] | [11] | [15] | [18] | [16] | [20] | [14] | [4] | [5] | [6]
active: [7] 64.1 µM

O=C(O)Cc1c[nH]c2ccccc12
inactive: [10] | [1] | [2] | [11] | [15] | [18] | [3] | [12] | [13] | [5] | [6] | [7] | [8] | [9]

COC(=O)c1ccccc1
inactive: [1] | [2] | [18] | [3] | [16] | [12] | [17] | [20] | [13] | [14] | [4] | [5] | [6]

CC1=NN(c2cc(Cl)c(S(=O)(=O)O)cc2Cl)C(=O)C1N=Nc1ccc(S(=O)(=O)O)cc1 (stereo not drawn)
inactive: [1] | [18] | [3] | [12] | [17] | [13] | [14] | [4] | [6]

O=C(C(=O)c1ccccc1)c1ccccc1
active: [12] 11.3 µM
inactive: [1] | [13] | [4] | [8] | [9]

c1cc[c]([Bi]([c]2ccccc2)[c]2ccccc2)cc1
inactive: [2] | [3] | [14] | [4]

COCCCN
inactive: [1] | [18] | [16] | [19] | [20] | [13] | [4] | [5] | [6] | [7]

O=C(O)/C=C/C(=O)O
inactive: [2] | [11] | [18] | [16] | [17] | [13] | [14] | [7] | [8] | [9]

From PubChem BioAssay (EPA / NIEHS)
